This excerpt belongs to a sample that is enriched for hits.
ST2 IL33 inh = IL1RL1 inhibition | Q01638 | AlphaLISA ST2-Fc/biotin-IL-33 interaction, 1 h | inhibition, % for hits at 17 µM | 2.3% of 78,000 active | AID 1259354; in the data active means inhibition above about 30%
Target sequence (Q01638 whole entry, looked up): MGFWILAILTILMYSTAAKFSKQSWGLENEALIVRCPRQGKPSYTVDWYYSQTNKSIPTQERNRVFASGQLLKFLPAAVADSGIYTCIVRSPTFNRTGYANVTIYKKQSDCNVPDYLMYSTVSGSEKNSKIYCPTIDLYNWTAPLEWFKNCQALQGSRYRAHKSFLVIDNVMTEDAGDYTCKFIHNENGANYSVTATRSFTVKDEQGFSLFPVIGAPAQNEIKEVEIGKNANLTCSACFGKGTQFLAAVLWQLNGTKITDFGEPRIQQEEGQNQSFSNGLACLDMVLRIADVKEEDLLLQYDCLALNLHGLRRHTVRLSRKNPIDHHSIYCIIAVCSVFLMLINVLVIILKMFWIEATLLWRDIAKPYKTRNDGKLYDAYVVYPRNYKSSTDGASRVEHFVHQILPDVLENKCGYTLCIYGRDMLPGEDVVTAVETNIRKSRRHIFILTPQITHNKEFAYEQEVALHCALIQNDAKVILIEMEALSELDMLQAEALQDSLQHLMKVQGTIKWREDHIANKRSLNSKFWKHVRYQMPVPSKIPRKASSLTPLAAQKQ
Of the large screens only hits and unclear results are named; the others gave an inactive call.

O=C(CSc1nnc2c(n1)[nH]c1ccccc12)NCCc1ccccc1	none
CC(C)c1cc(C=O)cc(C(C)C)c1O	none
Cc1ccc(/C=C/NC(=O)c2ccco2)cc1C	ST2 IL33 inh 31%
O=C(Cn1c(=O)[nH]c2ccsc2c1=O)NC1CCCc2ccccc21 (configuration not stated)	none
CCCCOc1ccc(/C=C2\N=C(c3cccc([N+](=O)[O-])c3)OC2=O)cc1	none
Cc1ccc(N=Cc2cc(Cl)cc([N+](=O)[O-])c2O)c(C)c1	none
COCCCNC(=O)c1nn(C)c2c1CN(C(=O)c1ccccc1-c1ccccc1C)CC2	none
Cc1ccc(N2CN=C3SCC(=O)N3C2)cc1C	ST2 IL33 inh 37.0%
O=[N+]([O-])c1cccc(C=Nc2ccc(-c3nc4ncccc4o3)cc2)c1O	none
O=C(CN1CCCN(Cc2cccc(F)c2)S1(=O)=O)Nc1ccc(F)cc1F	none
CC1=NN(c2cccc(Cl)c2)C(=O)/C1=C\c1ccc(-c2ccc(C(=O)O)c(Cl)c2)o1	none
CCOC(=O)c1[nH]c2ccc(F)cc2c1NC(=O)CNc1nncs1	none
CCOC(=O)c1nn(CC)c2c1CN(C(=O)c1cc(-c3ccsc3)n[nH]1)CC2	none
COc1cc(-n2c(=O)c3ccccc3n(Cc3ccccc3C#N)c2=O)cc(OC)c1OC	none
COc1ccc(NC(=O)c2ccc(Br)cc2)c([N+](=O)[O-])c1	none
COc1ccc(C(=O)/C=C(\C)c2ccc(OC)cc2)cc1	ST2 IL33 inh 43%
COc1ccc(N(C(=O)c2c(F)cccc2F)C2C=CS(=O)(=O)C2)c(OC)c1 (configuration not stated)	none
COc1ccc(S(=O)(=O)Nc2ccc(-c3csc(C)n3)cc2)cc1	none
COCCCNC(=O)c1cc2cc3cc(OC)ccc3nc2s1	none
CC(C)(C)C1=CC(=O)c2c(ccc(C(C)(C)C)c2O)C1=O	ST2 IL33 inh 65%
CC1=NN(c2ccc(Cl)c(C(=O)O)c2)C(=O)/C1=C\c1ccc(-c2cccc([N+](=O)[O-])c2)o1	none
COc1ccc(Cn2c(CNS(=O)(=O)c3ccccc3Cl)nc3cccnc32)cc1	none
Cc1ccc(-c2ccc(/C=C3/C(=O)NN(c4ccc(F)cc4)C3=O)o2)c([N+](=O)[O-])c1C	ST2 IL33 inh 42%
O=C1N(Cc2cccc(Cl)c2)C[C@@H]2C[C@@H](c3ccc4nsnc4c3)N3CCC[C@@]123	ST2 IL33 inh 40%
Cc1cccc(Nc2c3c4c(cccc4n(C)c2=O)C(=O)c2ccccc2-3)c1	none
COC(=O)C1=C(N)OC2=C(C(=O)CC(C)(C)C2)C1c1ccc(Br)cc1 (configuration not stated)	none
COc1ccc(/C=C2\N=C(c3cccc(I)c3)OC2=O)cc1	ST2 IL33 inh 31%
CCC1=C(C)/C(=C\c2[nH]c(C)c(CC)c2C)N=C1C	ST2 IL33 inh 78%
C=CCn1c(CNC(=O)c2ccc(F)cc2)nc2ccccc21	none
O=[N+]([O-])c1ccc(S(=O)(=O)N2CCN(c3ccccc3)CC2)cc1	none
CCn1cnc(S(=O)(=O)N2CCC(C(=O)Nc3ccc(S(N)(=O)=O)cc3)CC2)c1	none
O=C(c1ccc(Br)o1)N1CCCCC1	none
CCOc1cc(OCC)cc(C(=O)Nc2cccc(-c3nc4ncccc4o3)c2)c1	none
O=C(Nc1nnc(C2CCCCC2)s1)C(F)(F)F	none
NC(=O)CC[C@H](N)C(=O)O	none
COc1ccc(C(=O)N2CCC(C(=O)Nc3ccccc3Br)CC2)cc1	none
Cc1ccc(O)c(N=Cc2cccc([N+](=O)[O-])c2O)c1	none
CCOc1cc2c(cc1OCC)C(c1ccccc1)OC(=O)C2 (configuration not stated)	none
CCOc1ccc(/C=C2\N=C(c3ccccc3OC)OC2=O)cc1OCC	ST2 IL33 inh 34%
Cc1cc2c3c(c1)C1C=CCC1C(C(=O)O)N3CC1CC=CC21 (configuration not stated)	ST2 IL33 inh 33.0%
COCCN1CC(C(=O)NCCc2nc(-c3ccccc3)cs2)CCC1=O (configuration not stated)	none
O=[N+]([O-])c1cc(C=Nc2ccc3oc(-c4cccc(F)c4)nc3c2)c(O)c([N+](=O)[O-])c1	none
CC(C)(C)c1nnc([C@H]2CCN(C3CCOCC3)C2)o1	none
Cc1ccc(C(=O)Nc2ccc(NC(=O)CCN3CCCO3)cc2)o1	none
Oc1c(C=NC2CCCCC2)[nH]c2ccc(Br)c(Cl)c12	ST2 IL33 inh 45%
COc1ccccc1/C=C/C1=NC(=C\c2ccc(SC)cc2)/C(=O)O1	none
COc1ccc(OC)c(NC(=O)c2cc3ccccc3o2)c1	none
CC(C)OCCCNC(=O)C1(O)c2ccccc2NC(=O)N1c1ccc(Cl)cc1 (configuration not stated)	none
COCc1nc2ccccc2n1Cc1ccc(Cl)cc1	none
CCS(=O)(=O)N1CCN(c2ccc([N+](=O)[O-])c(NCc3cccnc3)c2)CC1	none
O=C(Nc1c(C(=O)Nc2cccc(F)c2)oc2ccccc12)c1cccs1	none
C1=C[C@H]2C[C@@H]1C[C@H]2Cc1nc(-c2cnccn2)no1	none
CCN1CCN(Cc2ccc(NC(C)=O)cc2)CC1	none
Cc1c(Cl)c(C)c([N+](=O)[O-])c(O)c1C=Nc1cccc(C(=O)O)c1	none
Cc1ccn2c(NC(=O)CC(C)(C)C)c(-c3ccccc3)nc2c1	none
